Assay results: PubChem BioAssay (Tox21)
“And” between values parts separate entries of the source, which are not always exact repeats. Equal values may be shown once. Inconclusive results are not listed. The source made the active and inactive calls. Unless noted, calls come from the whole dose curve; as a rule, active = well fitted curve in the direction sought with a large enough effect in the repeat runs; inconclusive = weak or mixed curves; inactive = no such curve, though single readings can be large; an effect the other way counts as inactive or inconclusive.

How the values were obtained:
Aromatase (Homo sapiens) = Aromatase (Homo sapiens) (UniProt P11511); experiment: qHTS assay to identify aromatase inhibitors (AID 743083); note: nearly all actives have a fitted effect of over 55% in size; note: potency is the fitted concentration of half-maximal effect
[1] = qHTS assay to identify small molecule agonists of the AP-1 signaling pathway - cell viability counter screen (AID 1159525; calls by dose curve; note: nearly all actives have a fitted effect of over 55% in size; note: potency is the fitted concentration of half-maximal effect)
In short: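 Intracellular ATP by Cell Titer Glo luminescence (30 min, RT) in the same ME-180 AP-1-bla wells after the 5 h compound exposure at 37 °C. Normalised to tetra n-octyl ammonium bromide and DMSO controls.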

[2] = qHTS assay to identify small molecule agonists of the estrogen related receptor signaling pathway with the pleiotropic PPARgamma coactivator (PGC) from Tox21 10K library (AID 1224842); note: nearly all actives have a fitted effect of over 15% in size
In short: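 Luminescence from One-Glo (30 min, room temperature) measured after PGC/ERR cells had 18 h at 37 C with pinned compound (23 nL in DMSO). Cells had been seeded at 2,000 per well and pre-incubated 6 h.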

[3] = A CellTox Green Cytotoxicity Assay to monitor cytotoxicity in HEK293 cells - 40 hour (AID 1224871); note: nearly all actives have a fitted effect of over 45% in size; note: potency is the fitted concentration of half-maximal effect
In short: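 Real-time, in one plate: 600 HEK293 cells/well with dead-cell DNA dye, pinned compound after 5 h, 37 C incubation over 40 h; viable cells give no appreciable fluorescence.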

[4] = A CellTox Green Cytotoxicity Assay to monitor cytotoxicity in HepG2 cells - 16 hour (AID 1224876); note: nearly all actives have a fitted effect of over 45% in size; note: potency is the fitted concentration of half-maximal effect
In short: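 Cytotoxicity was tracked as dead-cell DNA fluorescence in HepG2 cells treated with test compounds at 37 C; each time-point value comes from one kinetic series spanning 0, 8, 16, 24, 32 and 40 h.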

[5] = qHTS RealTime-Glo MT Cell Viability Assay in HepG2 cells - 32 hour (AID 1224877); note: nearly all actives have a fitted effect of over 55% in size; note: potency is the fitted concentration of half-maximal effect
In short: (§1)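 Tox21 10K library screened in qHTS format on HepG2 cells carrying RealTime-Glo reagents. Compounds were added after a 5 h preincubation, and the luminescent signal from continuous culture was measured repeatedly during 40 h treatment.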

[6] = qHTS RealTime-Glo MT Cell Viability Assay in HEK293 cells - 0 hour (AID 1224880); note: top concentration of the series differs between compounds; nearly all actives have a fitted effect of over 45% in size
In short: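 Kinetic, non-lysing viability readout. Seed HEK293 (600/well) with reagent, incubate 5 h at 37 C/5% CO2, pin 23 nL compound in DMSO, incubate at 37 C, read luminescence at 0, 8, 16, 24, 32, 40 h.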

[7] = qHTS RealTime-Glo MT Cell Viability Assay in HepG2 cells - 0 hour (AID 1224889); note: nearly all actives have a fitted effect of over 50% in size
In short: as §1

[8] = qHTS assay to identify small molecule antagonists of the androgen receptor (AR) signaling pathway using the MDA cell line in the presence of 0.5 nM R1881 - cell viability counter screen (AID 1259242); note: nearly all actives have a fitted effect of over 45% in size; note: potency is the fitted concentration of half-maximal effect
In short: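 Cells seeded at 3,000/well and allowed 5 hr at 37C, 0% CO2 before compound transfer and R1881 (0.5 nM final) addition; 16 hr later, live-cell protease fluorescence indicated cytotoxicity.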

[9] = qHTS assay to identify small molecule agonists of the sonic hedgehog signaling (Shh) pathway - cell viability counter screen (AID 1259366); note: nearly all actives have a fitted effect of over 50% in size; note: potency is the fitted concentration of half-maximal effect
In short: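 CellTiter-Fluor fluorescence read-out, 1 hr at 37C, added after 23hr compound exposure. Cells: 3T3 Gli1-Luc, an NIH/3T3 clone with stably integrated Gli1-Luc reporter, plated 4hr before compound.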

[10] = molecular target: Estrogen receptor (Homo sapiens) (UniProt P03372); experiment: qHTS assay to identify small molecule agonists of the estrogen receptor alpha (ER-alpha) signaling pathway in the presence of an antagonist (AID 1259383; calls by dose curve; note: top concentration of the series differs between compounds; nearly all actives have a fitted effect of over 15% in size)
In short: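 Luminescent ERE-luciferase reporter, VM7Luc4E2 cells (endogenous ER-alpha); 10.0nM ICI-182,780 final; 15-point compound titration; 22hr at 37C; ONE-Glo, 30min RT.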

[11] = qHTS assay to identify small molecule agonists or antagonists of the thyroid stimulating hormone receptor (TSHR) signaling pathway - wild type cell line counter screen (AID 1259384; calls by dose curve)
In short: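 Counter screen in untransfected Hek293: compounds (15-point titration, triplicate) plus phosphodiesterase inhibitor Ro20-1724 added after 18 h plating; 30 min RT. Intracellular cAMP via competitive d2/cryptate immunoassay, 1 h incubation.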

[12] = qHTS assay to identify small molecule agonists of the estrogen receptor alpha (ER-alpha) signaling pathway in the presence of an antagonist - cell viability counter screen (AID 1259386);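 note: series mostly up to about 92 µM; cells exposed to compounds for 22 h at 37 °C before the viability read; nearly all actives have a fitted effect of over 30% in size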
In short: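 Using estrogen-depleted VM7Luc4E2 cells, the 15-concentration compound series was applied together with 10.0nM ICI-182,780 and incubated 22hr at 37C/5% CO2. Cell viability was then scored by CellTiter-Fluor.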

[13] = qHTS assay to identify small molecule antagonists of the TGF-beta/Smad signaling pathway - cell viability counter screen (AID 1346824); note: nearly all actives have a fitted effect of over 50% in size
In short: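 Cytotoxicity counter-screen run in the same wells as the beta-lactamase Smad reporter read: CellTiter-Glo luminescence after 30 min at room temperature. HEK 293T SBE-bla cells had 5 hr compound exposure at 37 C with TGF-beta1 (0.25 ng/mL stock).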

[14] = qHTS assay to identify small molecule agonists of the TGF-beta/Smad signaling pathway - cell viability counter screen (AID 1346829)
In short: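 HEK 293T SBE-bla line, 5 hr compound exposure at 37 C, multiplexed CellTiter-Glo viability read by luminescence.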

[15] = qHTS assay to identify small molecule agonists of the TGF-beta/Smad signaling pathway (AID 1346859; active = well fitted activation curve with a large enough effect in the signal ratio in the repeat runs, not every such curve was filed as active; the % refers to the signal ratio; note: series mostly up to about 77 µM)
In short: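 Read-out: fluorescence at 460 and 530 nm (405 nm excitation) after a 2 hr room-temperature incubation with beta-lactamase FRET substrate. SBE-bla HEK 293T cells had been treated with test compounds for 5 hr at 37 C.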

[16] = molecular target: Voltage-gated inwardly rectifying potassium channel KCNH2 (Homo sapiens) (UniProt Q12809); experiment: Human Ether-a-go-go-Related Gene (hERG) channel small molecule antagonists: fluorescence cell-based qHTS assay (AID 1671200); note: nearly all actives have a fitted effect of over 50% in size; note: potency is the fitted concentration of half-maximal effect
In short: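 Read-out: thallium influx as a surrogate for potassium, tracked as fluorescence (480 nm ex/540 nm em) every second for 2 min after Stimulus Buffer addition in dye-loaded hERG-U2OS cells.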

[17] = molecular target: Nuclear receptor subfamily 1 group I member 3 (Homo sapiens) (UniProt Q14994); experiment: qHTS assay to identify small molecule antagonists of the constitutive androstane receptor (CAR) signaling pathway (AID 1224838); note: nearly all actives have a fitted effect of over 40% in size; note: potency is the fitted concentration of half-maximal effect
In short: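 Inhibition of CITCO-driven (50 nM final) CYP2B6 reporter expression is measured in HepG2 cells stably carrying hCAR. Fifteen compound concentrations are applied for 24 h at 37 C, followed by luciferase luminescence.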

[18] = qHTS assay to identify small molecule antagonists of the sonic hedgehog signaling (Shh) pathway (AID 1259369; calls by dose curve; note: nearly all actives have a fitted effect of over 45% in size; note: potency is the fitted concentration of half-maximal effect)
In short: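 Read-out is luminescence from a firefly luciferase gene controlled by the Gli1 response element, in 3T3Gli1-Luc cells pre-incubated 4hr then exposed to compounds and conditioned medium for 24hr.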

[19] = molecular target: Cytochrome P450 2C19 (Homo sapiens) (UniProt P33261); experiment: Cytochrome P450 Family 2 Subfamily C Member 19 (CYP2C19) small molecule antagonists: luciferase reporter qHTS assay (AID 1671197); note: nearly all actives have a fitted effect of over 65% in size; note: potency is the fitted concentration of half-maximal effect
In short: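 First, compounds are pinned into enzyme-substrate mix and held 10 min at room temperature. Second, NADPH regeneration solution is added and plates incubate 1 h at 37C. Third, detection reagent is added and luminescence read after 20 min.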

Measured: Potency

Chain of Estrogen receptor (Homo sapiens) (P03372 whole entry, looked up): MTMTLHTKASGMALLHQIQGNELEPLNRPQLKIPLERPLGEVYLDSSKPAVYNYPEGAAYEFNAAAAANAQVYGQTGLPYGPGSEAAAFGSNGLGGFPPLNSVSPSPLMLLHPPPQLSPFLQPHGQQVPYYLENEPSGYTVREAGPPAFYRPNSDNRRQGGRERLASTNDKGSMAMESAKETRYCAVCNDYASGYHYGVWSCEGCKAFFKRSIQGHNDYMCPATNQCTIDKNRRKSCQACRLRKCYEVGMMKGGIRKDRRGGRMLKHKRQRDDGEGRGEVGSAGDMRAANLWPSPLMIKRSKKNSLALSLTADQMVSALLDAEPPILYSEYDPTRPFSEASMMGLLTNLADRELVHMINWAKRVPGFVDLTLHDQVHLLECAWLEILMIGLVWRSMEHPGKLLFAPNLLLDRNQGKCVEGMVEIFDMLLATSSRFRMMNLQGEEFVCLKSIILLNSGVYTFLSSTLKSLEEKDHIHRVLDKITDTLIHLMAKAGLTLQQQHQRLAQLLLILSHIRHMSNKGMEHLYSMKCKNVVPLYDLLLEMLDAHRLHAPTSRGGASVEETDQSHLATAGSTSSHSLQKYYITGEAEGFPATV
Chain of Nuclear receptor subfamily 1 group I member 3 (Homo sapiens) (Q14994 whole entry, looked up): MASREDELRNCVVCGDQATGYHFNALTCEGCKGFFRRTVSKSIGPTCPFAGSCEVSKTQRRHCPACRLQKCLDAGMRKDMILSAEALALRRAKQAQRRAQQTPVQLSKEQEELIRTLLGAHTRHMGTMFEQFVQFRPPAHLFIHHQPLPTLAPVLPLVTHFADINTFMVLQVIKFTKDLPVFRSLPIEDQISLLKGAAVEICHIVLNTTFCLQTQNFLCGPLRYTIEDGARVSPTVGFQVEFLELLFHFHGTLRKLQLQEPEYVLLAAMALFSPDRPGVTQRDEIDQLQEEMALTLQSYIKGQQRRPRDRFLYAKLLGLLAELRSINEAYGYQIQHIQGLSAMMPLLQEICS
Chain of Aromatase (Homo sapiens) (P11511 whole entry, looked up): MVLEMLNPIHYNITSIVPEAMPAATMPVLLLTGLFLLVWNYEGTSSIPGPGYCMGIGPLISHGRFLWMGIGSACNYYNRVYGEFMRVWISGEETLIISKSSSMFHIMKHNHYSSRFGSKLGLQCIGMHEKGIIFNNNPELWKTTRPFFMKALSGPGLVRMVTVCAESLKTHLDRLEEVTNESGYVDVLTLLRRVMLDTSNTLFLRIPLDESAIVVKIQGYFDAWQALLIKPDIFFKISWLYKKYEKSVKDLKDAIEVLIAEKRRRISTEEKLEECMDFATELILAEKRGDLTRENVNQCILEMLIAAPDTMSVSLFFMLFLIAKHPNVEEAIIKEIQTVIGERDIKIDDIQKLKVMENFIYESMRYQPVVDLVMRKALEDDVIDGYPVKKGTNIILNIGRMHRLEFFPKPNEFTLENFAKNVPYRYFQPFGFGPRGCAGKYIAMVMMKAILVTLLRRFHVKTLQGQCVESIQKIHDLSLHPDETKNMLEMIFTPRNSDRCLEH
Chain of Voltage-gated inwardly rectifying potassium channel KCNH2 (Homo sapiens) (Q12809 whole entry, looked up): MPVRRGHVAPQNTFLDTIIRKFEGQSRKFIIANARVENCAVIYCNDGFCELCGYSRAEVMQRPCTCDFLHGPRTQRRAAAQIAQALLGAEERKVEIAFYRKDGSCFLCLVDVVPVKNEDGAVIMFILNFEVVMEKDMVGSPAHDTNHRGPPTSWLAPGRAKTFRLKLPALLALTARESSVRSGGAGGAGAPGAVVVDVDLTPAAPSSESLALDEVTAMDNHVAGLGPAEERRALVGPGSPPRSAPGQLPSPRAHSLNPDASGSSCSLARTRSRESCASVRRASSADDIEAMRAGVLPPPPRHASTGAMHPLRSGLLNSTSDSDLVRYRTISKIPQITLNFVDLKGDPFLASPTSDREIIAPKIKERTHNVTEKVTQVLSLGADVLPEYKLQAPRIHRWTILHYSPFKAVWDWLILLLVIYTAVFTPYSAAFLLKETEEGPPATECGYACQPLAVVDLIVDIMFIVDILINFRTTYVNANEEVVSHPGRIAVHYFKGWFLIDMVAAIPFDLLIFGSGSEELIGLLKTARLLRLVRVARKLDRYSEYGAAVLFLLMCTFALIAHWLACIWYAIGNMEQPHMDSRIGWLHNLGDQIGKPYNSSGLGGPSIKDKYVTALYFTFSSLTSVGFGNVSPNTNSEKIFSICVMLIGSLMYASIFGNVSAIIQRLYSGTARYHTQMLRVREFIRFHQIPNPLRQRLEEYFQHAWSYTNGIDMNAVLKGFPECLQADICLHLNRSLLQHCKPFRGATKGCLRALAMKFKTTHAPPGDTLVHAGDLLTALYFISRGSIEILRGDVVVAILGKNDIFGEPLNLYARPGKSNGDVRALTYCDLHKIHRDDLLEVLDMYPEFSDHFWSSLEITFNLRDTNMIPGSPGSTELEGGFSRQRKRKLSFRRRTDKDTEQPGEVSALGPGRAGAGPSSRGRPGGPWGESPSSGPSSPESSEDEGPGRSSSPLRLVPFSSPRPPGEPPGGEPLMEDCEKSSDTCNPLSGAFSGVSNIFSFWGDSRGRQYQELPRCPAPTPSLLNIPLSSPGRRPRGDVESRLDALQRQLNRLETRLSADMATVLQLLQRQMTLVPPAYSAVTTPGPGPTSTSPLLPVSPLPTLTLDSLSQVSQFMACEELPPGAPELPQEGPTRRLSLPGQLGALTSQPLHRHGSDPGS
Chain of Cytochrome P450 2C19 (Homo sapiens) (P33261 whole entry, looked up): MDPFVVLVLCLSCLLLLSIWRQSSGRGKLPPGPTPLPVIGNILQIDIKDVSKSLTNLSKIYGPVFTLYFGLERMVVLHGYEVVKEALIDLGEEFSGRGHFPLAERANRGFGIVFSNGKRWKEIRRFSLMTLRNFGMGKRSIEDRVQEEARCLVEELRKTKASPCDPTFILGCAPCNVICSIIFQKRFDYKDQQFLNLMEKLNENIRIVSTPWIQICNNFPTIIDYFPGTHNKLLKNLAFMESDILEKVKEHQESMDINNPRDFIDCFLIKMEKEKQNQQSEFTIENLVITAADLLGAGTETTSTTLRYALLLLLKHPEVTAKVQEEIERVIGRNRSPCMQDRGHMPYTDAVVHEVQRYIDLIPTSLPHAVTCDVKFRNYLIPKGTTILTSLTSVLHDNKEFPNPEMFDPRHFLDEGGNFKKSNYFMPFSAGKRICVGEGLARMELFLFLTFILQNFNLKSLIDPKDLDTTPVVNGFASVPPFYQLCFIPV

CC(C)(C)c1cc(C(C)(C)C)c(O)c(C(C)(C)C)c1
inactive: Aromatase (Homo sapiens)

Oc1c(I)cc(I)cc1I
inactive: [1] | [2] | [3] | [4] | [5] | [6] | [7] | [8] | [9] | [10] | [11] | [12] | [13] | [14] | [15] | [16]

O=[N+]([O-])c1cc(C(F)(F)F)ccc1Cl
inactive: Aromatase (Homo sapiens) | [2]

Cc1cc(C)c(C(=O)P(=O)(c2ccccc2)c2ccccc2)c(C)c1
inactive: [17] | [2] | [5] | [8] | [10] | [11] | [13] | [15]
active: [1] 38.9 µM | [9] 61.1 µM | [18] 4.33 µM | [19] 6.33 µM | [16] 19.5 µM

N#Cc1cc([N+](=O)[O-])ccc1N
inactive: [1] | [17] | [2] | [3] | [4] | [5] | [6] | [7] | [8] | [10] | [11] | [14] | [15] | [16]

CCOC(=O)C(O)(c1ccc(Cl)cc1)c1ccc(Cl)cc1
active: Aromatase (Homo sapiens) 4.37 µM and 30.6 µM | [1] 44.1 µM and 43.6 µM | [3] 44.1 µM | [18] 7.77 µM and 19.3 µM | [19] 453 nM and 317 nM | [16] 22.1 µM and 21.9 µM
inactive: [17] | [4] | [5] | [6] | [7] | [8] | [10] | [12] | [13] | [14] | [15]

COc1cc(OC)c(OC)cc1C=O
inactive: [1] | [17] | [2] | [3] | [4] | [5] | [6] | [7] | [8] | [10] | [11] | [12] | [13] | [14] | [15] | [16]
active: Aromatase (Homo sapiens) 44.4 µM | [18] 13.3 µM | [19] 38.7 µM

CN1CSC(=S)N(C)C1
active: Aromatase (Homo sapiens) 4.83 µM and 3.85 µM | [17] 3.84 µM and 7.67 µM | [3] 6.88 µM and 12.3 µM | [5] 15.4 µM | [9] 2.42 µM and 6.09 µM | [18] 342 nM and 1.08 µM | [19] 35.4 µM and 17.8 µM
inactive: [2] | [4] | [6] | [7] | [10] | [11] | [12] | [13] | [14] | [15] | [16]

ClC1=C(Cl)[C@]2(Cl)[C@@H]3[C@@H](Cl)[C@H]4O[C@H]4[C@@H]3C1(Cl)C2(Cl)Cl
inactive: [17] | [2] | [6] | [7] | [8] | [9] | [10] | [12] | [13] | [14] | [15]
active: [1] 49 µM | [3] 54.9 µM | [18] 48.6 µM | [16] 54.9 µM

CCN(CC)C(=O)Cl
inactive: [1] | [17] | [2] | [3] | [4] | [5] | [6] | [7] | [8] | [9] | [18] | [10] | [11] | [12] | [13] | [14] | [15] | [19] | [16]

CNC(=O)Oc1cc(C)c(SC)c(C)c1
inactive: [1] | [17] | [4] | [5] | [6] | [7] | [8] | [9] | [10] | [11] | [12] | [13] | [14] | [15] | [16]
active: [18] 8.63 µM | [19] 56.4 µM

O=C(Nc1ccccc1-c1ccc(Cl)cc1)c1cccnc1Cl
active: [4] 41.2 µM | [19] 3.56 µM
inactive: [1] | [17] | [2] | [5] | [6] | [8] | [9] | [10] | [11] | [12] | [15] | [16]

c1ccc2c(c1)Sc1ccccc1N2CC1CN2CCC1CC2 (stereo unspecified)
active: [3] 26.8 µM | [4] 23.9 µM | [5] 23.9 µM | [8] 29.8 µM | [9] 11.9 µM | [18] 9.44 µM | [16] 5.35 µM
inactive: [1] | [2] | [11] | [12] | [13] | [14] | [15]

CCC(C)=O
inactive: Aromatase (Homo sapiens)

O=[N+]([O-])c1c(Cl)c(Cl)cc(Cl)c1Cl
inactive: [1] | [2] | [5] | [6] | [7] | [8] | [9] | [18] | [10] | [11] | [12] | [13] | [14] | [16]
active: [3] 49 µM | [19] 71 µM

CC1COC(Cn2cncn2)(c2ccc(Oc3ccc(Cl)cc3)cc2Cl)O1 (stereo unspecified)
inactive: [1] | [2] | [4] | [6] | [9] | [10] | [11] | [14] | [15]
active: Aromatase (Homo sapiens) 30.6 µM | [3] 49 µM | [18] 3.44 µM | [19] 0.0502 µM | [16] 21.9 µM

Clc1ccccc1-c1ccccc1Cl
active: [3] 31.4 µM | [16] 27.9 µM
inactive: [4] | [5] | [6] | [7] | [8] | [9] | [18] | [12] | [13] | [15] | [19]

Oc1c(Cl)ccc(Cl)c1Cl
inactive: [17]

CCCN1CCC[C@H](c2cccc(O)c2)C1
inactive: Aromatase (Homo sapiens)

O=P(O)(O)C(Cl)(Cl)P(=O)(O)O
inactive: Aromatase (Homo sapiens)

CCCCCN(C)CCC(O)(P(=O)(O)O)P(=O)(O)O
inactive: Aromatase (Homo sapiens)

CCCCc1ccc(C(=O)O)nc1
inactive: Aromatase (Homo sapiens)

CCn1cc(C(=O)O)c(=O)c2ccc(C)nc21
inactive: [2]

CC(N)C(=O)OC(C)(C)Cc1ccc(Cl)cc1 (stereo unspecified)
inactive: [2]

CC(C)NC(C)Cc1ccc(I)cc1 (stereo unspecified)
inactive: Aromatase (Homo sapiens)
